# According to PubChem BioAssay (NCATS):
# Several values for one entry are separate records, joined by “and”; a condition that tells them apart may be missing. Identical values can stand only once. Results filed as inconclusive are left out. Activity calls are given as the source filed them. Unless noted, calls follow the shape of the dose curve; as a rule, active = well fitted curve in the direction sought with a large enough effect; inconclusive = small, poorly fitted or top-dose-only effect, or another doubt; inactive = no such curve, though single readings can be large; an effect the other way counts as inactive or inconclusive.
# Assays:
# [1] = High-throughput drug toxicity screening in the BPDCN cell line Gen2.2 (AID 1224824; call rule not given here); details: Gen2.2 BPDCN cells; at 45.8 µM (top of the series) unless noted
# Summary of the method: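 CellTiter-Glo luminescence after 48 h compound exposure of Gen2.2 cells; percent activity set with DMSO as 100% and bortezomib (9.2 uM final) as 0%. Cells seeded at 500 per well, RPMI + 10% FBS, 37 °C.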
# [2] = High-throughput drug toxicity screening in the BPDCN cell line Cal-1 (AID 1224825; call rule not given here); details: Cal-1 BPDCN cell viability, qHTS; at 45.8 µM (top of the series) unless noted
# Summary of the method: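 Cal-1 cells, 500 per well in phenol-red-free RPMI with 10% FBS, exposed to compounds for 48 hours at 37C, 5% CO2. Viability read by CellTiter-Glo luminescence; percent activity normalized to DMSO (100%) and 9.2 uM bortezomib final (0%).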
# [3] = qHTS assay for measurement of the activity of small molecule inhibitors on Zika virus induced Caspase-3 activity in human iPSC derived neural progenitor cells (hNPCs) (AID 1224857); also: potency is read from the fitted curve at half-maximal effect; nearly all actives have a fitted effect of over 65% in size
# Summary of the method: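 Human iPSC-derived neural progenitor cells pretreated 1 hr with compounds, then infected with Zika virus (2 FFU/cell) for 6 hours at 37 C. Caspase-3/7 measured by Caspase-Glo luminescence; % inhibition calculated from induction scaled to uninfected (0%) and infected (100%) wells.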
# [4] = qHTS Screen of the MIPE 4.0 Collection Against Ewings Sarcoma (RDES) (AID 1259252); also: nearly all actives have a fitted effect of over 35% in size; also: potency is read from the fitted curve at half-maximal effect
# Summary of the method: (§1)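 Viability screen: 48 h incubation at 37C, 95% humidity, 5% CO2 with serially titrated compound, followed by CellTiter-Glo readout.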
# [5] = qHTS Screen of the MIPE 4.0 Collection Against Ewings Sarcoma (EW8) (AID 1259255); also: nearly all actives have a fitted effect of over 35% in size; also: potency is read from the fitted curve at half-maximal effect;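 as to viability: 100% = DMSO-treated cells and 0% = medium-only wells without cells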
# Summary of the method: as §1
# [6] = qHTS Screen of the MIPE 4.0 Collection Against Ewings Sarcoma (TC32) (AID 1259256); also: nearly all actives have a fitted effect of over 45% in size; also: potency is read from the fitted curve at half-maximal effect
# Summary of the method: as §1
# [7] = qHTS assay to identify small molecule inhibitors of chordoma cells - UCH-2 (AID 1259356); also: % is scaled to controls: 0 for no effect and ±100 for the full control effect
# [8] = P-glycoprotein substrates identified in KB-8-5-11 adenocarcinoma cell line, qHTS therapeutic library screen (AID 1346987); also: nearly all actives have a fitted effect of over 65% in size; also: potency is read from the fitted curve at half-maximal effect
# Summary of the method: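 Steps: plate 500 KB-8-5-11 cells/well in DMEM + 10% FCS (colchicine removed); pin compounds in dose-response; incubate 72 h, 37 degree C, 5% CO2; add CellTiter-Glo, 5 min; read luminescence.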
# [9] = qHTS profiling of the MIPE4 collection as inhibitors of Plasmodium falciparum (3D7) proliferation (AID 743344; call rule not given here;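 also: scaled between DMSO vehicle wells and 0.29 µM artemisinin as full inhibition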); details: P. falciparum 3D7 in erythrocytes, SYBR Green DNA fluorescence, 72 h; at 28.5 µM (top of the series) unless noted
# Summary of the method: (§2)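 Erythrocytes infected with P. falciparum (0.3% parasitemia, 2.5% hematocrit) incubated with compounds 72 h at 37 C, 5% CO2. Lysis with saponin/Triton buffer containing SYBR Green I, overnight at room temperature in the dark; DNA fluorescence (485/535 nm) normalised to 0.29 uM artemisinin and DMSO.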
# [10] = qHTS profiling of the MIPE4 collection as inhibitors of Plasmodium falciparum (DD2) proliferation (AID 743345; call rule not given here); details: P. falciparum Dd2 in erythrocytes, SYBR Green DNA, 72 h; at 28.5 µM (top of the series) unless noted
# Summary of the method: as §2
# [11] = qHTS profiling of the MIPE4 collection as inhibitors of Plasmodium falciparum (DD2) proliferation (Rep 2) (AID 743346; call rule not given here); details: P. falciparum Dd2 in erythrocytes, SYBR Green DNA, 72 h; at 28.5 µM (top of the series) unless noted
# Summary of the method: as §2
# [12] = qHTS profiling of the MIPE4 collection as inhibitors of Plasmodium falciparum (HB3) proliferation (AID 743347; call rule not given here;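 also: plate controls were DMSO vehicle wells for no effect and artemisinin wells for full effect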); details: P. falciparum HB3 in erythrocytes, SYBR Green DNA, 72 h; at 28.5 µM (top of the series) unless noted
# Summary of the method: as §2
# [13] = P-glycoprotein substrates identified in KB-3-1 adenocarcinoma cell line, qHTS therapeutic library screen (AID 1346986); also: nearly all actives have a fitted effect of over 60% in size;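 also: potency is read from the fitted curve at half-maximal effect; potency is for cytotoxicity meaning loss of cell viability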
# Summary of the method: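 KB-3-1 parental and colchicine-selected P-gp-overexpressing KB-8-5-11 cells (colchicine omitted during assay), 500 cells/well, dosed in dose-response for 72 h at 37 °C; CellTiter-Glo luminescence. Cytotoxic: curve class -1.1 to -2.4, max response >50%, AC50 < 10 uM.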
# [14] = qHTS assay for measurement of the activity of small molecule inhibitors on Zika virus induced Caspase-3 activity in human astrocytoma cells (AID 1224859);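 also: plate controls were ZIKV-infected untreated cells for no effect and uninfected cells for full effect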
# Summary of the method: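 SNB-19 astrocytoma cells, 250/well, pretreated 1 h with compounds, then Zika virus at 2 FFU/cell for 6 h at 37 C; Caspase-Glo 3/7 luminescence after 30 min; percent inhibition normalised to uninfected and infected controls.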
# [15] = qHTS Screen of the MIPE 4.0 Collection Against Ewings Sarcoma (TC71) (AID 1259253); also: nearly all actives have a fitted effect of over 40% in size; also: potency is read from the fitted curve at half-maximal effect
# Summary of the method: as §1
# [16] = Identifying Small Molecule Inhibitors of Pancreatic Cancer Stem Cells (A278, Adherent) (AID 1259361);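 also: viability read after 48 h compound exposure; nearly all actives have a fitted effect of over 35% in size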
# Summary of the method: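 Monolayer and spheroid cultures are compared. Spheroids form over 14 days in stem cell medium on hydrogel-coated low-attachment plates, then are exposed to compound for 48 h before CellTiter-Glo luminescence.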
SMILES,"cell viability, % of control (lower = more cytotoxic) [1]",viability (% of control) [2],Potency [3],Potency [4],Potency [5],Potency [6],outcome [7],Potency [8],"parasite growth, % of DMSO control [9]","parasite growth remaining, % of DMSO control (lower = more inhibition) [10]","parasite growth, % of control (lower = inhibition) [11]","growth, % of control [12]",Potency [13],Potency [14],Potency [15],IC50 (viability decrease) [16]
CC(C(=O)O)c1ccc(-c2ccccc2)c(F)c1 (stereo not drawn),84.9%,96.9%,16.6 µM (active),18.7 µM (active),inactive,11.8 µM (active),inactive,inactive,,,,,,,,
CC1(C)Cc2c(sc(NC(=S)NC(=O)c3ccccc3)c2C(=O)O)CO1,100%,95.7%,20.9 µM (active),29.6 µM (active),inactive,,,inactive,90.4%,100%,110%,103%,inactive,,,
CCCCCNC(=O)N1CCC(CN(Cc2ccc(Cl)cc2)Cc2ccc([N+](=O)[O-])s2)C1 (stereo not drawn),15.7%,44.4%,,20.9 µM (active),,,,,60.8%,25.2%,30.3%,,,inactive,,
CC[C@@]1(O)C[C@H](O[C@H]2C[C@H](N(C)C)[C@H](O[C@H]3C[C@H](O)[C@H](O[C@H]4CCC(=O)[C@H](C)O4)[C@H](C)O3)[C@H](C)O2)c2c(cc3c(c2O)C(=O)c2c(O)cccc2C3=O)[C@@H]1C(=O)OC,5.55%,3.95%,,0.59 µM (active),0.296 µM (active),inactive,,,,,5.22%,2.06%,,inactive,0.187 µM (active),
Cc1nc(N)sc1-c1ccnc(Nc2ccc(N3CCOCC3)cc2)n1,33.6%,6.5%,,18.7 µM (active),0.833 µM (active),16.6 µM (active),,5.26 µM (active) and 1.16 µM (active),,9.15%,16.4%,,1.46 µM (active),inactive,14.8 µM (active),5.9 µM (active)
C[C@@H]1CCN(C(=O)CC#N)C[C@H]1N(C)c1ncnc2[nH]ccc12,52.4%,110%,,inactive,inactive,inactive,,inactive,72.5%,96.3%,93.5%,74.7%,,inactive,inactive,
Nc1ncnc2c1ncn2[C@@H]1O[C@@H](CO)[C@H](O)[C@H]1O,235%,117%,,inactive,inactive,inactive,,inactive,,84.1%,114%,111%,inactive,inactive,inactive,
Clc1ccc(CCC(Cn2ccnc2)Sc2c(Cl)cccc2Cl)cc1 (stereo not drawn),177%,,,inactive,,inactive,,,5.77%,6.42%,10.3%,3.43%,,,,
